Measurements from PubChem BioAssay.
Measured potencies and affinities stand elsewhere. Results filed as inconclusive are left out. Calls of active or inactive are those of the source. Unless noted, the rule behind the calls is not given here.

Tests used:
[1] = cytotoxicity in PAX8-dependent RMG-1 cells, dose response, cell-based, cherry-pick (AID 687029;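 active = signal drop whose fitted half-maximal concentration is at most twice the top valid dose, in every test run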;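 note: cells exposed to compound for 96 hours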)
[2] = cytotoxicity in IOSE-T80 ovarian epithelial cells, dose response, selectivity assay for PAX8 inhibitor project, cell-based, cherry-pick (AID 687032;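 active = fitted half-maximal concentration for viability loss no higher than twice the top valid dose, in every repeat run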;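 note: cells exposed to compound for 96 h before reading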)
[3] = inhibitors of CMV-promoter luciferase reporter, dose response, counter-screen for Pax8 inhibitor project, cell-based, HEK293, luminescence, dry powder (AID 743020;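 active = signal-lowering compounds whose fitted half-maximal concentration is at or below twice the top tested dose in every run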;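 note: HEK293 cells stably expressing the CMV luciferase reporter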)
[4] = non-specific cell cytotoxicity, dose response, cytotoxicity control for PAX8 inhibitor project, plate reader, dry powder samples (AID 743021)
[5] = IGROV1 ovarian cancer cell cytotoxicity, dose response, PAX8 inhibitor project, plate reader, dry powder samples (AID 743043);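 note: more negative means fewer viable cells or more cytotoxicity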
[6] = IOSE-T80 ovarian epithelial cell cytotoxicity, dose response, cytotoxicity control for PAX8 inhibitor project, plate reader, dry powder samples (AID 743045);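 note: more negative values mean more cell killing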
[7] = A2780 ovarian cancer cell cytotoxicity, dose response, cytotoxicity control, plate reader, dry powder samples (AID 743046)
[8] = cytotoxicity in OVCAR8 ovarian cancer cells, dose response, PAX8 project, cell-based, plate reader, dry powder samples (AID 743197)

Measured: outcome

C[C@H]1CCCCO[C@H](CN(C)S(=O)(=O)c2ccc(F)cc2)[C@@H](C)CN([C@@H](C)CO)C(=O)c2cc(NS(=O)(=O)c3ccc(Cl)cc3)ccc2O1
inactive: [1] | [2] | [3] | [4] | [5] | [6] | [7]

C[C@@H]1CN([C@H](C)CO)C(=O)c2cc(NC(=O)Nc3ccc(C(F)(F)F)cc3)ccc2O[C@@H](C)CCCCO[C@H]1CN(C)S(=O)(=O)c1ccccc1
inactive: [1] | [2] | [3] | [4] | [5] | [6] | [7] | [8]

COc1ccc(-c2ccc3c(c2)[C@@H]2[C@@H](CCN2S(=O)(=O)c2ccc(OC)cc2)[C@@H](CO)N3C)cc1
inactive: [1] | [2] | [3] | [4] | [5] | [6] | [7]

C[C@@H]1CN([C@H](C)CO)S(=O)(=O)c2ccc(C#CC3CCCC3)cc2O[C@H]1CN(C)Cc1cccnc1
inactive: [1] | [2] | [3] | [4] | [5] | [6] | [7]

C[C@H](CO)N1C[C@H](C)[C@H](CN(C)S(=O)(=O)c2ccc(Cl)cc2)OCCCC[C@H](C)Oc2ccc(NS(=O)(=O)c3ccc(Cl)cc3)cc2C1=O
inactive: [1] | [2] | [3] | [4] | [5] | [6] | [7]

C[C@H](CO)N1C[C@H](C)[C@H](CN(C)Cc2ccc(C(F)(F)F)cc2)OCCCC[C@H](C)Oc2ccc(NC(=O)NC3CCCCC3)cc2C1=O
inactive: [1] | [2] | [3] | [4] | [5] | [6] | [7]

C[C@@H]1CCCCO[C@H](CN(C)Cc2ccc(C(F)(F)F)cc2)[C@H](C)CN([C@@H](C)CO)C(=O)c2cc(NS(=O)(=O)c3ccc(Cl)cc3)ccc2O1
inactive: [1] | [2] | [3] | [4] | [5] | [6] | [7]

C[C@@H]1CN([C@H](C)CO)C(=O)c2cc(NC(=O)Nc3ccccc3)ccc2O[C@@H](C)CCCCO[C@@H]1CN(C)CC1CCCCC1
inactive: [1] | [2] | [3] | [4] | [5] | [6] | [7]

C[C@@H](O)C#Cc1ccc2c(c1)O[C@H](CN(C)Cc1ccc(-c3ccccc3)cc1)[C@@H](C)CN([C@@H](C)CO)S2(=O)=O
inactive: [1] | [2] | [3] | [4] | [5] | [6] | [7]

COCC(=O)N1CCCCN2[C@H](C1)[C@@H](c1ccc(-c3ccc(C)cc3)cc1)[C@@H]2CO
inactive: [1] | [2] | [3] | [4] | [5] | [6] | [7] | [8]

Cc1noc(C)c1S(=O)(=O)Nc1ccc2c(c1)C(=O)N([C@H](C)CO)C[C@@H](C)[C@H](CN(C)C(=O)Nc1ccc(C(F)(F)F)cc1)OCCCC[C@@H](C)O2
inactive: [1] | [2] | [3] | [4] | [5] | [6] | [7]

O=C(Cc1ccccc1)N1CC[C@H]2[C@H](CO)Nc3ccc(C4=CCCCC4)cc3[C@H]21
inactive: [1] | [2] | [3] | [4] | [5] | [6] | [7] | [8]

COc1ccc(CN(C)C[C@@H]2OCCCC[C@H](C)Oc3ccc(NC(=O)Nc4ccc(C(F)(F)F)cc4)cc3C(=O)N([C@H](C)CO)C[C@@H]2C)cc1
inactive: [1] | [2] | [3] | [4] | [5] | [6] | [7] | [8]

CC(C)CC1NC(=S)N(Cc2ccccc2)C1=O (centres undefined)
inactive: [1] | [2] | [3] | [4] | [5] | [6] | [7]

C[C@@H]1CN([C@H](C)CO)C(=O)c2cc(NC(=O)Cc3ccccc3)ccc2O[C@@H](C)CCCCO[C@@H]1CN(C)Cc1ccc(C(F)(F)F)cc1
inactive: [1] | [2] | [3] | [4] | [5] | [6] | [7]

O=C(Nc1ccc(C(F)(F)F)cc1)Nc1ccc2c(c1)[C@@H]1C[C@H](CC(=O)N3CCc4ccccc4C3)O[C@H](CO)[C@@H]1O2
inactive: [1] | [2] | [3] | [4] | [5] | [6] | [7]

C[C@H]1CCCCO[C@H](CN(C)Cc2ccc(C(F)(F)F)cc2)[C@@H](C)CN([C@@H](C)CO)C(=O)c2cc(NS(=O)(=O)c3cccs3)ccc2O1
inactive: [1] | [2] | [3] | [4] | [5] | [6] | [7]

Cc1ccc(S(=O)(=O)Nc2ccc3c(c2)C(=O)N([C@H](C)CO)C[C@@H](C)[C@H](CN(C)Cc2ccc(Cl)c(Cl)c2)OCCCC[C@H](C)O3)cc1
inactive: [1] | [2] | [3] | [4] | [5] | [6] | [7]

C[C@@H]1CN([C@H](C)CO)C(=O)c2cc(NC(=O)Nc3ccc(C(F)(F)F)cc3)ccc2O[C@@H](C)CCCCO[C@H]1CN(C)C(=O)NC1CCCCC1
inactive: [1] | [2] | [3] | [4] | [5] | [6] | [7]

C[C@@H]1CN([C@H](C)CO)C(=O)c2cc(NC(=O)Nc3ccccc3)ccc2O[C@@H](C)CCCCO[C@H]1CN(C)C(=O)Nc1ccc(C(F)(F)F)cc1
inactive: [1] | [2] | [3] | [4] | [5] | [6] | [7]

C[C@@H]1CCCCO[C@H](CN(C)CC2CCCCC2)[C@H](C)CN([C@@H](C)CO)C(=O)c2cc(NC(=O)Nc3ccccc3)ccc2O1
inactive: [1] | [2] | [3] | [4] | [5] | [6] | [7]

CC(C)NC(=O)N(C)C[C@H]1OCCCC[C@@H](C)Oc2ccc(NC(=O)Nc3ccc(C(F)(F)F)cc3)cc2C(=O)N([C@@H](C)CO)C[C@H]1C
inactive: [1] | [2] | [3] | [4] | [5] | [6] | [7]

C[C@@H]1CN([C@H](C)CO)S(=O)(=O)c2ccc(-c3ccc(C#N)cc3)cc2O[C@@H]1CN(C)Cc1cccc(F)c1
inactive: [1] | [2] | [3] | [4] | [5] | [6] | [7]

C[C@@H]1CN([C@H](C)CO)C(=O)c2cc(NC(=O)Nc3ccc(F)cc3)ccc2O[C@@H](C)CCCCO[C@@H]1CN(C)Cc1ccc(Cl)c(Cl)c1
inactive: [1] | [2] | [3] | [4] | [5] | [6] | [7]

C[C@@H]1CCCCO[C@H](CN(C)C(=O)Nc2ccc(C(F)(F)F)cc2)[C@@H](C)CN([C@@H](C)CO)C(=O)c2cc(NC(=O)Nc3ccc(C(F)(F)F)cc3)ccc2O1
inactive: [1] | [2] | [3] | [4] | [5] | [6] | [7]

C[C@H]1CCCCO[C@H](CN(C)C(=O)C2CCCCC2)[C@@H](C)CN([C@@H](C)CO)C(=O)c2cc(NS(=O)(=O)c3ccc(Cl)cc3)ccc2O1
inactive: [1] | [2] | [3] | [4] | [5] | [6] | [7]

C[C@@H]1CN([C@H](C)CO)C(=O)c2cc(NC(=O)Nc3cccc4ccccc34)ccc2O[C@@H]1CN(C)C(=O)Nc1cccc2ccccc12
inactive: [1] | [2] | [3] | [4] | [5] | [6] | [7]

COc1ccc(S(=O)(=O)Nc2ccc3c(c2)CC(=O)N([C@@H](C)CO)C[C@@H](C)[C@H](CN(C)Cc2ccc(C(F)(F)F)cc2)O3)cc1
inactive: [1] | [2] | [3] | [4] | [5] | [6] | [7]

C[C@@H]1CN([C@H](C)CO)C(=O)CCCn2cc(nn2)CO[C@H]1CN(C)C(=O)Nc1ccc(-c2cccs2)cc1
inactive: [1] | [2] | [3] | [4] | [5] | [6] | [7]

COc1cccc(C#Cc2ccc3c(c2)O[C@@H](CN(C)C(=O)c2ccccn2)[C@H](C)CN([C@@H](C)CO)S3(=O)=O)c1
inactive: [1] | [2] | [3] | [4] | [5] | [6] | [7]

CS(=O)(=O)N1CC(=O)N2[C@H](CO)[C@H](c3ccc(C#CCC4CCCC4)cc3)[C@H]2C1
inactive: [1] | [2] | [3] | [4] | [5] | [6] | [8]

Cc1cccc(S(=O)(=O)N2CC[C@@H]3[C@H](CO)N(C)c4ccc(-c5ccc(C#N)cc5)cc4[C@@H]32)c1
inactive: [1] | [2] | [3] | [4] | [5] | [6] | [7] | [8]

O=S(=O)(c1ccccc1F)N1CC[C@H]2[C@H](CO)Nc3ccc(C4=CCCCC4)cc3[C@H]21
inactive: [1] | [2] | [3] | [4] | [5] | [7]

COc1ccc2c3c(n(C)c2c1)[C@@H](CO)N(C(=O)Nc1ccc(F)cc1)CC31CCN(S(=O)(=O)c2cccc(C)c2)CC1
inactive: [1] | [2] | [3] | [4] | [5] | [6] | [7] | [8]

C[C@H]1CN([C@@H](C)CO)C(=O)Cc2cc(NC(=O)Nc3ccc(F)cc3)ccc2O[C@H]1CN(C)Cc1ccc(Cl)c(Cl)c1
inactive: [1] | [2] | [3] | [4] | [5] | [6] | [7] | [8]

O=C(C[C@@H]1C[C@H]2c3cc(NC(=O)Nc4ccc(C(F)(F)F)cc4)ccc3O[C@H]2[C@H](CO)O1)NCc1ccc(Cl)cc1
inactive: [1] | [2] | [3] | [4] | [5] | [6] | [7] | [8]
